Assay results as given in PubChem BioAssay.
Calls of active or inactive are those of the source. Unless noted, no rule for the calls is given here.

Columns and labels:
[1] = A549 cell viability effects, profiling panel, calcein-AM fluorescence, 48 h, basal (AID 1162); details: higher = more signal; also: test concentration not given here
[2] = adipocyte viability effects, profiling panel, cell-based, 3T3-L1 adipocytes, calcein-AM fluorescence, 48 h, basal (AID 1163); details: 3T3-L1 adipocytes viability, higher = more signal; also: test concentration not given here
[3] = HepG2 cell viability effects, profiling panel, calcein-AM fluorescence, 48 h, basal (AID 1164); details: higher = more signal; also: test concentration not given here
[4] = MM1S cell viability effects, profiling panel, calcein-AM fluorescence, 48 h, basal (AID 1165); details: higher = more signal;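 also: viability of MM1S multiple myeloma cells under basal unstimulated conditions; test concentration not given here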
[5] = basal RPMI8226 viability, no added stimulus, profiling panel, cell-based, calcein-AM fluorescence, 48 h, PK04 Diversity Set (AID 1166); details: RPMI8226 myeloma viability, higher = more signal;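 also: cells grown under basal conditions without added stimulus; test concentration not given here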
[6] = basal HepG2 mitochondrial membrane potential changes, profiling panel, cell-based, JC-1 fluorescence, 24 h, 100 nL compound (AID 1167); details: higher = more signal; also: test concentration not given here
[7] = basal 3T3-L1 adipocyte mitochondrial potential changes, profiling panel, cell-based, JC-1 fluorescence, 3T3-L1 adipocytes, 24 h, 100 nL compound (AID 1168); details: JC-1 mitochondrial fluorescence, higher = more signal, called active from +8 up or from −8 down; also: test concentration not given here
[8] = basal RPMI8226 mitochondrial membrane potential changes, profiling panel, cell-based, JC-1 fluorescence, 24 h, 100 nL compound (AID 1169); details: RPMI8226 myeloma, JC-1 mitochondrial potential fluorescence, higher = more signal; also: test concentration not given here
[9] = basal MM1S mitochondrial membrane potential changes, profiling panel, cell-based, JC-1 fluorescence, 24 h, 100 nL compound (AID 1170); details: higher = more signal; also: test concentration not given here
[10] = A549 lung cancer cell viability effects, profiling panel, resazurin fluorescence, 24 h, PK04 Diversity Set (AID 1171); details: higher = more signal, called active from +8 up or from −8 down; also: test concentration not given here
[11] = HepG2 liver cancer cell viability effects, profiling panel, resazurin fluorescence, 24 h, PK04 Diversity Set (AID 1172); details: higher = more signal; also: test concentration not given here
[12] = basal S. cerevisiae growth modulation, no modifier, primary screen, OD600, strain BY4716, 24 h, basal condition (AID 1173); details: OD600, 24 h, higher = more signal, called active from +8 up or from −8 down
[13] = MM1S myeloma cell viability, profiling panel, resazurin fluorescence, basal, 24 h, PK04 Diversity Set (AID 1174); details: higher = more signal, called active from +8 up or from −8 down;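 also: MM1S multiple myeloma cell line; test concentration not given here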
[14] = biological target: Dihydroorotate dehydrogenase (quinone), mitochondrial (Plasmodium falciparum (isolate 3D7)) (UniProt Q08210); assay: PfDHODH enzyme inhibitors, primary screen, biochemical, C-terminal His tag, absorbance 600 nm (AID 1175); details: DCIP absorbance 600 nm, higher = more signal, called active from +8 up or from −8 down;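 also: recombinant parasite enzyme with a five histidine tag at its C terminus; test concentration not given here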
[15] = P. aeruginosa biofilm formation inhibitors, primary screen, strain PAO1, LB-PBS medium, absorbance 600 nm (AID 1176); also: test concentration not given here; details: P. aeruginosa PAO1 growth/biofilm, A600, 12 h; higher = more signal
[16] = S. cerevisiae RM11-1a growth modifiers, primary screen, strain RM11-1a, OD600, basal, 24 h (AID 1177); details: OD600, 24 h, higher = more signal, called active from +8 up or from −8 down;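 also: cultures grown under basal conditions with no added stressor; test concentration not given here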
[17] = E. coli acrAB mutant growth effects, primary screen, E. coli filamentation inducers, strain DRC39, OD650, 24 h (AID 1178); details: higher = more signal, called active from +8 up or from −8 down;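 also: growth measured as culture turbidity by optical density at 650 nm; test concentration not given here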
[18] = E. coli acrAB mutant growth effects, primary screen, E. coli filamentation inducers, strain DRC39, OD650, 48 h (AID 1179);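 also: screen aims at cell division blockers that make cells filament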; details: E. coli DRC39 delta-acrAB growth, higher = more signal, called active from +8 up or from −8 down
[19] = RPMI8226 myeloma cell viability, profiling panel, resazurin fluorescence, basal, 24 h, PK04 Diversity Set (AID 1180); details: higher = more signal;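 also: RPMI8826 multiple myeloma cell line at 5000 cells per well; test concentration not given here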
[20] = biological target: E3 ubiquitin-protein ligase XIAP (Homo sapiens) (UniProt P98170); assay: XIAP binders, primary screen, biophysical, small-molecule microarray, fluorescence 635 nm (AID 1181); details: small-molecule microarray binding, higher = more signal;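 also: score merges 667 nm emission and signal to noise over triplicate slides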
E3 ubiquitin-protein ligase XIAP (Homo sapiens), sequence (P98170 whole entry, looked up): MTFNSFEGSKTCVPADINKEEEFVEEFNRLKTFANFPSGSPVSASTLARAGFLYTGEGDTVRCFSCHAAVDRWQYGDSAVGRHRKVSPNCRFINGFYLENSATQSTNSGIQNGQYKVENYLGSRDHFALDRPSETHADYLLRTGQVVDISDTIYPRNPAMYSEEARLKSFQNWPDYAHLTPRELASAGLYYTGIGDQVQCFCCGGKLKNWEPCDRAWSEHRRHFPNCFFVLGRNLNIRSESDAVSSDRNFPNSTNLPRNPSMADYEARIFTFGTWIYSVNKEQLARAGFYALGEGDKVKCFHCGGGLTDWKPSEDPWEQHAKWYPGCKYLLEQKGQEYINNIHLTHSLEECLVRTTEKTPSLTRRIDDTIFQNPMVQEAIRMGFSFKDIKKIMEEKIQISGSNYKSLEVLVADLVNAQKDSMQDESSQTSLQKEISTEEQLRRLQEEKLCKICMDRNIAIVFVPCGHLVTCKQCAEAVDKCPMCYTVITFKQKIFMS

Dihydroorotate dehydrogenase (quinone), mitochondrial (Plasmodium falciparum (isolate 3D7)), sequence (Q08210 whole entry, looked up): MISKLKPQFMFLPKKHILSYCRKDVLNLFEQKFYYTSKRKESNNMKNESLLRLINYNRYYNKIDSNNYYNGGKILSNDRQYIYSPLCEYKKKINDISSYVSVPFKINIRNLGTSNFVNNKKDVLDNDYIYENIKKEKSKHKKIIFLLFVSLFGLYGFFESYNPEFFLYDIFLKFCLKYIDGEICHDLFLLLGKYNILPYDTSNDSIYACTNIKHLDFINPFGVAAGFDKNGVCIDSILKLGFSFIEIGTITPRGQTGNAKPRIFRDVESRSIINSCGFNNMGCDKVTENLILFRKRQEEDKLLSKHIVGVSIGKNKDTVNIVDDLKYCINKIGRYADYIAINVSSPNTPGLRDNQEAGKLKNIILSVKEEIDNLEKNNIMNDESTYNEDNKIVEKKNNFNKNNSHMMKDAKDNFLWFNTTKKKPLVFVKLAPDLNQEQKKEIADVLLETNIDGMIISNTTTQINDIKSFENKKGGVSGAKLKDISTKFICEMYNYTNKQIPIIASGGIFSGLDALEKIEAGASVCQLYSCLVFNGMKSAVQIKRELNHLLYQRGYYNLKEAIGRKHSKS

SMILES | z-score [1] | z-score [2] | z-score [3] | z-score [4] | z-score [5] | z-score [6] | z-score [7] | z-score [8] | z-score [9] | z-score [10] | z-score [11] | z-score [12] | z-score [13] | composite z-score [14] | z-score [15] | z-score [16] | z-score [17] | z-score [18] | z-score [19] | composite z-score [20]
CC(C)(C)OC(=O)CC[C@]1(C(=O)O)N=C(c2ccc(OCCCO)cc2)O[C@H]1c1ccccc1CN=[N+]=[N-] | 0.61 | -0.788 | 0.682 | 0.519 | 0.375 | 1.43 | 1.05 (inactive) | -0.697 | -0.738 | -0.245 (inactive) | 0.706 | -0.0245 (inactive) | 0.444 (inactive) | 0.209 (inactive) | -0.788 (inactive) | -0.165 (inactive) | 0.184 (inactive) | 1.25 (inactive) | 0.925 | -0.204
CC(C)C(O)C1C=CC2C(=O)N(C)C(=O)C2N1N(c1ccccc1)c1ccccc1 (stereo not given) | -0.659 | -1.24 | 0.689 | 0.0007 | 0.0729 | -0.0204 | -0.291 (inactive) | -0.286 | -0.387 | -0.391 (inactive) | 0.207 | 0.72 (inactive) | -1.62 (inactive) | 0.85 (inactive) | 0.186 (inactive) | 0.879 (inactive) | -0.841 (inactive) | 0.195 (inactive) | -0.583 | 0.23
COc1ccc([Si](C)(C)[C@@H]2[C@@H](CCO)O[C@]3(C(=O)N(Cc4cccc(N5C(=O)c6ccccc6Oc6ccccc65)c4)c4ccccc43)[C@H]2C)cc1 | -0.799 | -0.472 | -3.38 | -1.89 | -4.32 | -0.192 | 0.614 (inactive) | -0.954 | -1.82 | -1.82 (inactive) | -1.11 | 1.02 (inactive) | -4.32 (inactive) | 0.786 (inactive) | 1.64 (inactive) | 5.08 (inactive) | 1.89 (inactive) | 1.48 (inactive) | -2.95 | -0.177
CC(C)(C)OC(=O)CC[C@@]1(C(=O)O)N=C(c2ccc(OCCCO)cc2)O[C@@H]1c1ccccc1CN=[N+]=[N-] | 0.824 | -0.0107 | 0.0885 | 0.131 | 0.813 | -0.0553 | -0.913 (inactive) | -0.411 | -0.579 | 10.4 (active) | 0.911 | -0.496 (inactive) | -0.378 (inactive) | 0.221 (inactive) | -0.0988 (inactive) | 0.323 (inactive) | 1.35 (inactive) | 1.35 (inactive) | -1.09 | 0.492
CCOC(=O)C[C@H]1[C@H](OC(=O)c2ccc(C(=O)c3ccccc3)cc2)[C@@H](NC(=O)c2ccc3ccccc3c2)c2cc(OCCCO)ccc2N1C(=O)c1ccccc1 | -0.0566 | 0.202 | -0.458 | 0.0736 | -0.602 | -0.245 | -1.1 (inactive) | 0.314 | 0.184 | -0.412 (inactive) | -0.55 | -0.592 (inactive) | -0.377 (inactive) | -0.46 (inactive) | 0.055 (inactive) | -0.617 (inactive) | 0.347 (inactive) | 0.212 (inactive) | -0.539 | -0.0367
Cc1ccc(S[C@]2(C(=O)NC(C)C)CC(=O)N(C3Cc4ccccc4C3)[C@@H]2c2ccc(CO)cc2I)cc1 | 0.6 | -0.345 | 0.425 | -1.7 | -1.29 | 0.221 | -0.277 (inactive) | -0.697 | -2.19 | -0.526 (inactive) | -0.703 | -3.55 (inactive) | -3.17 (inactive) | -2.86 (inactive) | 0.379 (inactive) | -0.639 (inactive) | 0.525 (inactive) | 0.969 (inactive) | -2.08 | -0.0795
CC(C)(C)OC(=O)CC[C@]1(C(=O)NCCN2CCOCC2)N=C(c2ccc(OCCCO)cc2)O[C@H]1c1ccccc1 | 1.01 | -1.82 | 0.549 | 0.251 | -0.51 | -0.342 | 0.134 (inactive) | -0.69 | -0.158 | 0.0762 (inactive) | -0.385 | 0.26 (inactive) | 0.0457 (inactive) | -1.63 (inactive) | -0.347 (inactive) | 0.574 (inactive) | -0.0656 (inactive) | -0.448 (inactive) | 0.13 | -0.031
O=C1O[C@@H](c2ccccc2)[C@@H](c2ccccc2)N2[C@@H](c3ccc(O)cc3)[C@]3(C(=O)Nc4ccc(C#CC5=CCCCC5)cc43)[C@@H](C(=O)N3CCN(c4ncccn4)CC3)[C@H]12 | -1.9 | 0.0112 | -1.25 | -1.2 | -2.78 | -0.703 | 0.701 (inactive) | -0.588 | -0.877 | 0.785 (inactive) | 1.48 | -0.066 (inactive) | -0.0922 (inactive) | -0.824 (inactive) | -0.0478 (inactive) | 0.207 (inactive) | -0.289 (inactive) | -0.348 (inactive) | -0.385 | 0.118
Cc1ccc(S[C@]2(C(=O)NCC(F)(F)F)CC(=O)N(Cc3ccccc3)[C@@H]2c2ccc(CO)cc2)cc1 | 0.149 | 0.787 | -0.479 | 0.0646 | -1.28 | 0.0177 | -0.291 (inactive) | 0.871 | -0.686 | 0.42 (inactive) | -0.991 | -0.185 (inactive) | 0.546 (inactive) | -0.309 (inactive) | -0.131 (inactive) | -0.629 (inactive) | 0.163 (inactive) | -0.0965 (inactive) | 0.342 | 0.4
